{
  "source": "PubChem BioAssay AID1490",
  "about": "(National Center for Advancing Translational Sciences (NCATS), 2009)",
  "note": "Values joined by “and” are separate entries in the source; they are usually repeats but may differ in a detail not shown here. Identical values can stand only once. Among all 310,000 compounds or so, about 11,000 (3.5%) were called active. Not shown: some 4% with an inconclusive outcome. Shown is part of a subset that was picked to be rich in actives. Values without a mark were called inactive. The call rests on the fitted dose curve; in most records, active means well fitted inhibition curve with a large enough effect; inconclusive means small, poorly fitted or top-dose-only effect, or another doubt; inactive means no such curve, though single readings can be large or run the other way. Potency means the concentration at half of the fitted maximal effect.",
  "data": [
    {"target": "4'-phosphopantetheinyl transferase ffp (Bacillus subtilis) (UniProt Q9F4F7)", "assay": "qHTS Assay for Inhibitors of Bacillus subtilis Sfp phosphopantetheinyl transferase (PPTase);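 further: the enzyme is Sfp with the accession as filed and its product quenches rhodamine fluorescence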;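 on largest response in the series, negative = inhibition: 0% = enzyme reaction without inhibitor and -100% = no enzyme wells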", "conditions": "Biochemical Sfp PPTase activity", "procedure,_shortened": "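Step 1, compound plus 15 nM Sfp-PPTase, 15 min, room temperature. Step 2, add rhodamine-CoA (5 uM) and BHQ-2-YbbR (12.5 uM). Step 3, read 525/598 nm fluorescence at 0 and 30 min.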", "units": {"largest response in the series, negative = inhibition": "%"}, "values": [
      {"smiles": "COc1cccc(C(=O)NNS(=O)(=O)c2ccc(F)cc2)c1", "largest response in the series, negative = inhibition": -4.08},
      {"smiles": "COc1cc(NC(=S)N2CCCC(C)C2)c(OC)cc1Cl", "note": "(stereo not given)", "Potency": "14.1 µM (active)"},
      {"smiles": "O=C(Cc1cccs1)Nc1cccc(-c2nc3ccccc3[nH]2)c1", "largest response in the series, negative = inhibition": 9.29},
      {"smiles": "Cc1nc2cc(C(F)(F)F)ccc2n1CCNc1nc(-c2cc(Cl)c(N)c(Cl)c2)cs1", "largest response in the series, negative = inhibition": 9.07},
      {"smiles": "COc1cccc(CNS(=O)(=O)c2ccc3c(c2)CC(C)N3C(=O)C2CCC2)c1", "note": "(stereo not given)", "largest response in the series, negative = inhibition": 20.3},
      {"smiles": "CCC(=O)N(Cc1cc2cc(OC)ccc2[nH]c1=O)c1ccccc1C", "largest response in the series, negative = inhibition": 6.41},
      {"smiles": "O=C(CCN1c2ccccc2Sc2ccccc21)Nc1ccccc1", "largest response in the series, negative = inhibition": -1.89},
      {"smiles": "O=C(c1ccc(Br)o1)N1CCN(CCOc2ccccc2)CC1", "largest response in the series, negative = inhibition": 15.3},
      {"smiles": "Cc1cc2nc3c(=O)n(Cc4ccccc4)c(=O)[nH]c3nc2cc1N", "Potency": "20 µM (active)"},
      {"smiles": "O=C(NC(=S)Nc1ccccc1N1CCCCC1)c1ccc(F)cc1", "largest response in the series, negative = inhibition": 5.51},
      {"smiles": "COc1cccc(CNC(=O)C2CCCN(c3ncnc4c3nc3n4CCCCC3)C2)c1", "note": "(stereo not given)", "largest response in the series, negative = inhibition": 3.29},
      {"smiles": "CCOC(=O)c1cnc(SCC(=O)NCc2ccco2)nc1N", "largest response in the series, negative = inhibition": -17.3},
      {"smiles": "C=CC(=O)c1ccc2ccccc2c1", "Potency": "3.55 µM (active) and 31.6 µM (active)"},
      {"smiles": "O=S(=O)(NCCc1ccc(Cl)cc1)c1cccs1", "largest response in the series, negative = inhibition": 7.54},
      {"smiles": "COc1ccc(CCNC(=O)NS(=O)(=O)c2ccc(C)cc2)cc1OC", "largest response in the series, negative = inhibition": 17.5},
      {"smiles": "CCCCCCn1c(SCC(=O)c2ccccc2)nc2c1c(=O)[nH]c(=O)n2C", "largest response in the series, negative = inhibition": -15.2},
      {"smiles": "CC(=O)N1CCOc2ccc(S(=O)(=O)N3CCC(C(=O)Nc4ccccc4F)CC3)cc21", "largest response in the series, negative = inhibition": 2.67},
      {"smiles": "CCOC(=O)c1sc(NC(=O)c2sc(C)nc2C)nc1C", "largest response in the series, negative = inhibition": 11.7},
      {"smiles": "CC1CCN(CC(=O)Nc2nccs2)CC1", "largest response in the series, negative = inhibition": 6.83},
      {"smiles": "Cn1cc[n+](C)c1COc1ccc(C=O)cc1", "largest response in the series, negative = inhibition": 12},
      {"smiles": "COc1ccc(OC)c(CCNC(=O)c2nn(C)c3c2CS(=O)(=O)c2ccccc2-3)c1", "largest response in the series, negative = inhibition": 15.7},
      {"smiles": "S=c1[nH]nc(-c2ccncc2)n1/N=C/c1ccccc1Cl", "largest response in the series, negative = inhibition": -1.85},
      {"smiles": "Oc1c(C=Nc2cccc3nsnc23)ccc2ccccc12", "Potency": "44.7 µM (active)"},
      {"smiles": "N#Cc1c(N2CCCCC2)nc(N)c2c(N)nc(SCC(=O)O)cc12", "Potency": "8.91 µM (active)"},
      {"smiles": "COc1ccc(NC(=O)c2cc(-c3cc(OC)c(OC)c(OC)c3)nc3ccccc23)c(OC)c1", "largest response in the series, negative = inhibition": 1.5},
      {"smiles": "CN(C)C(=O)c1ccc(NC(=O)c2ccccc2-c2ccccc2)cc1", "largest response in the series, negative = inhibition": -2.24},
      {"smiles": "CCN(CC(=O)NCc1cccs1)C(=O)c1cccc(S(=O)(=O)Nc2ccccc2OC)c1", "largest response in the series, negative = inhibition": 9.95},
      {"smiles": "COc1cc(=O)[nH]c(=O)n1C(=O)Cc1ccccc1", "largest response in the series, negative = inhibition": 9.86},
      {"smiles": "O=C(O)c1n[nH]nc1-c1ccccc1", "Potency": "70.8 µM (active)"},
      {"smiles": "OC(CNCC1CCCO1)Cn1c2ccc(Br)cc2c2cc(Br)ccc21", "note": "(stereo not given)", "Potency": "22.4 µM (active)"},
      {"smiles": "c1ccc2nc(C3=NCCN3)cnc2c1", "largest response in the series, negative = inhibition": 2.82},
      {"smiles": "COc1ccc2c(c1)O[C@@H](c1ccc3c(c1)OCO3)[C@H](OC(=O)NCc1ccco1)C2=O", "largest response in the series, negative = inhibition": 1.2},
      {"smiles": "Cc1cc(O)c(C2(O)C(=O)Nc3ccccc32)cc1C", "note": "(stereo not given)", "largest response in the series, negative = inhibition": 0.726},
      {"smiles": "COc1cc(C(C(=O)NC2CCCC2)N(Cc2ccccc2)C(=O)c2snc(C(N)=O)c2N)ccc1O", "note": "(stereo not given)", "largest response in the series, negative = inhibition": 4.51},
      {"smiles": "Cc1ccc(CN2CCN(Cc3cn(C)nc3-c3ccccc3)CC2CCO)o1", "note": "(stereo not given)", "largest response in the series, negative = inhibition": 8.78},
      {"smiles": "CCCCOC(=O)Cn1c(=N)n(CCN(CC)CC)c2ccccc21", "largest response in the series, negative = inhibition": 8.57},
      {"smiles": "Cc1ccc(NS(=O)(=O)c2ccc3c(c2)NC(=O)CO3)cc1", "largest response in the series, negative = inhibition": 7.8},
      {"smiles": "Cc1ccc(C)c(N2CCN(C(=O)CCCn3c(=O)c4cccn4c4cccnc43)CC2)c1", "largest response in the series, negative = inhibition": 14.7},
      {"smiles": "CCn1c(C)c(C)c2cc(C(=O)N3CCN(c4cccc(C)c4C)CC3)ccc21", "largest response in the series, negative = inhibition": -24.3},
      {"smiles": "Cc1cccc(NC(=O)N2CCCCCC2)c1C", "largest response in the series, negative = inhibition": 3.74},
      {"smiles": "NC(=O)c1c(Nc2nc3c(F)cccc3s2)sc2c1CCCC2", "Potency": "44.7 µM (active)"},
      {"smiles": "CCN(CC)c1ccc(NC(=O)c2ccc(Cl)nc2)cc1", "largest response in the series, negative = inhibition": 2.36},
      {"smiles": "O=C(Nc1ccccc1Cl)Nn1cnnc1", "largest response in the series, negative = inhibition": 10.7},
      {"smiles": "COC(=O)c1ccc(CNC(=O)c2ccc3oc(C(C)C)nc3c2)cc1", "largest response in the series, negative = inhibition": 14.1},
      {"smiles": "O=c1nc(N/N=C/c2ccco2)cn[nH]1", "Potency": "31.6 µM (active)"},
      {"smiles": "Nc1ccc2nc3c(=O)[nH]c(=S)[nH]c3nc2c1", "Potency": "8.91 µM (active)"},
      {"smiles": "CN(C(=O)COC(=O)c1nc(Cl)ccc1Cl)C1CCS(=O)(=O)C1", "note": "(stereo not given)", "largest response in the series, negative = inhibition": 11},
      {"smiles": "CCOC(=O)N1CCC(NC(=O)c2ccc3nc(N4CCOCC4)sc3c2)CC1", "largest response in the series, negative = inhibition": 6.95},
      {"smiles": "O=C(O)c1c(NC(=O)N2CCCC2)sc2c1CCCC2", "largest response in the series, negative = inhibition": -9.57},
      {"smiles": "O=C(/C=C/c1cccc([N+](=O)[O-])c1)N1CCN(Cc2ccccc2)CC1", "largest response in the series, negative = inhibition": 2.23},
      {"smiles": "O=C1CSC(c2ccc(Cl)cc2)N1", "note": "(stereo not given)", "Potency": "79.4 µM (active)"},
      {"smiles": "COc1ncnc2c1N=C1CC(C)(C)CC(N)=C1S2", "Potency": "44.7 µM (active)"},
      {"smiles": "CN1CCN(S(=O)(=O)c2ccc(NC(=S)NC(=O)C3CC3)cc2)CC1", "largest response in the series, negative = inhibition": 22.5},
      {"smiles": "O=C(CCCN1C(=O)/C(=C/c2cccs2)SC1=S)Nc1ccc(O)cc1", "largest response in the series, negative = inhibition": -1.57},
      {"smiles": "COc1ccc(Cn2c(=S)[nH]c3cc(C(=O)N4CCCCC4)ccc3c2=O)cc1", "largest response in the series, negative = inhibition": -3.09},
      {"smiles": "CCOC(OCC)OCC", "largest response in the series, negative = inhibition": -10.1},
      {"smiles": "CN(C)/C=C1/C(=O)Nc2ccccc21", "largest response in the series, negative = inhibition": -6.73},
      {"smiles": "Cc1c(Cl)cccc1NC(=S)NCc1ccc2c(c1)OCO2", "largest response in the series, negative = inhibition": 0.527},
      {"smiles": "Cc1ccc(C2CC2C(=O)NN)cc1", "note": "(stereo not given)", "largest response in the series, negative = inhibition": 6.91},
      {"smiles": "O=C(CCCN1C(=O)/C(=C\\c2ccco2)SC1=S)Nc1cccc2ccccc12", "Potency": "56.2 µM (active)"}
    ]}
  ]
}
